# Results published in PubChem BioAssay (EPA / NIEHS).
# Records with an inconclusive call do not appear. The source made the active and inactive calls. The calls were made as follows, unless noted: active = hit-call score of the fitted dose curve at least 0.9, where 1 is the maximum; inactive = score below 0.9.
# Columns and labels:
# [1] = TAMU_PeakParms_SingleDonor1434_Chronotropy: Texas A&M University (TAMU) 1.5-hr Human Induced Pluripotent Stem Cell (iPSC)-derived Cardiomyocytes Calcium (Ca+2) Flux Assay for Cardiotoxicity: Chronotropy (changes in peak frequency) (AID 2284217); conditions: actives raise or lower the signal
# How it was run: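 Using fluorescent Ca2+ flux, average beats per second are measured in human iPSC-derived cardiomyocytes treated 90 min (0.5% DMSO vehicle, 0.2–100 uM). Non-beating data points are removed; activity is modeled in both directions relative to DMSO controls.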
# [2] = CCTE_Mundy_HCI_Cortical_Synap_Neur_Matur_SynapseCount: CCTE's Synaptogenesis and Neurite Maturation Assay in rat cortical cells for Synapse Count, Mundy Lab (AID 2284218)
# How it was run: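 Rat primary cortical cultures, AraC at DIV 5, chemical dosing DIV 7 to DIV 12 (288.33 h). Fixed cells stained for MAP2, synaptophysin and Hoechst; synapses per neuron counted by high-content imaging, loss of signal versus DMSO.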
# [3] = CCTE_Mundy_HCI_hN2_NOG_NeuriteCount: CCTE's Neurite Outgrowth Assay in human hN2 cells for Neurite Count, Mundy Lab (AID 2284219; active = hit-call score of the fitted dose curve at least 0.9, where 1 is the maximum)
# Experimental: CCTE_Mundy_HCI_hN2_NOG is a multiplexed, cell-based-readout assay that uses immature neurons derived from hNP1 neuroprogenitor cells with measurements taken at 50.33 hours after chemical dosing in a microplate: 96-well plate.CCTE_Mundy_HCI_hN2_NOG_NeuriteCount is one of four components of the CCTE_Mundy_HCI_hN2_NOG assay. It measures neurite outgrowth related to number of neurites using High Content Imaging of fluorescently labelled markers.[…] Using a type of morphology reporter, loss -of-signal activity can be used to understand developmental effects.
# Exposure starts 2 hours post-plating by adding 10 ul of the working solution to 90 ul of media in the wells for a 1/10 dilution. Forty-eight hours after chemical treatment cells are fixed by direct addition of 100 ul of warm (37C) Dulbecco's phosphate buffered saline (DPBS) fixative solution containing 8% paraformaldehyde, 8% sucrose, and 0.1% of 3 mg/ml Hoechst 33342 into each well. Primary antibodies are prepared by dilution in Immunocytochemical Staining Buffer (ISB), 10X Dulbecco's PBS, 0.1% Saponin, 5% Bovine Serum Albumin, 0.5% NaN3 (Sodium Azide) and betaIII-tubulin (rabbit anti-betaIII-tubulin, 1:800) followed by Alexa Fluor-488 secondary (1:500) to label neuronal cell bodies and neurites. A Cellomics ArrayScan VTi HCS Reader is used for automated image acquisition and analysis of neurite outgrowth.
# [4] = CCTE_Mundy_HCI_hN2_NOG_NeuriteLength: CCTE's Neurite Outgrowth Assay in human hN2 cells for Neurite Length, Mundy Lab (AID 2284220; active = hit-call score of the fitted dose curve at least 0.9, where 1 is the maximum)
# How it was run: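 Using βIII-tubulin immunofluorescence and Hoechst nuclear counterstain, this component quantifies neurite length in hNP1-derived neurons.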
# [5] = CCTE_Mundy_HCI_hN2_NOG_NeuronCount: CCTE's Neurite Outgrowth Assay in human hN2 cells for Neuron Count, Mundy Lab (AID 2284221; active = hit-call score of the fitted dose curve at least 0.9, where 1 is the maximum)
# How it was run: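 Read-out is the number of betaIII-tubulin-positive neurons imaged by automated high-content analysis, with DMSO as negative control.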
# [6] = CCTE_Mundy_HCI_Cortical_Synap_Neur_Matur_CellBodySpotCount: CCTE's Synaptogenesis and Neurite Maturation Assay in rat cortical cells for Cell Body Spot Count, Mundy Lab (AID 2284223)
# How it was run: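 Synapse number at neuronal cell bodies was quantified as synaptophysin puncta per neuron in rat cortical cultures exposed from DIV 7 to DIV 12. Values were normalised to DMSO.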
# [7] = CCTE_Mundy_HCI_hNP1_Pro_ResponderAvgInten: CCTE's Proliferation Assay in human neuroprogenitor cells, Mundy Lab (AID 2284224; active = hit-call score of the fitted dose curve at least 0.9, where 1 is the maximum;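 also: human neural progenitor cells hNP1 derived from WA09 embryonic stem cells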)
# How it was run: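 Human neuroprogenitors (hNP1, WA09 lineage) receive test chemical after 40 to 44 hours of attachment. A four-hour BrdU pulse begins twenty hours later, followed by fixation and high content imaging; signal is referenced to DMSO controls.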
# [8] = TAMU_HCS_1.5hr_SingleDonor1434_Cytotoxicity: Cytotoxicity Assessment using High-content Screening (HCS) Fluorescent Imaging for the Texas A&M University (TAMU) 1.5-hr Human Induced Pluripotent Stem Cell (iPSC)-derived Cardiotoxicity Assay (AID 2284234; active = hit-call score of the fitted dose curve at least 0.9, where 1 is the maximum)
# How it was run: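 Human iPSC-derived cardiomyocytes dosed at 0.2, 1, 10, 100 uM final (0.5% DMSO) for 90 min at 37 C. Hoechst 33342-stained nuclei counted by 10x high-content imaging; POD is EC10, a 10% drop in total cell count versus DMSO.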
# [9] = TAMU_PeakParms_SingleDonor1434_QT: Texas A&M University (TAMU) 1.5-hr Human Induced Pluripotent Stem Cell (iPSC)-derived Cardiomyocytes Calcium (Ca+2) Flux Assay for Cardiotoxicity: QT (decay-rise ratio) (AID 2284235; active = hit-call score of the fitted dose curve at least 0.9, where 1 is the maximum)
# How it was run: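 iPSC-derived cardiomyocytes (single donor 1434) dosed at 0.2, 1, 10, 100 uM final in 0.5% DMSO, 90 min at 37C. Ca2+ flux fluorescence decay/rise ratio; EC05 (5% increase versus DMSO) as POD, excluding beat-arrest and severe-notch data.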
# [10] = CCTE_Mundy_HCI_Cortical_Synap_Neur_Matur_NeuriteCount: CCTE's Synaptogenesis and Neurite Maturation Assay in rat cortical cells for Neurite Count, Mundy Lab (AID 2284222);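 also: exposure from day 7 to day 12 in vitro with readout at day 12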
# How it was run: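 In this multiplexed morphology readout, rat primary cortical neurons are fixed at DIV 12 following dosing at DIV 7 and stained for MAP2, synaptophysin and nuclei. High-content image analysis yields neurite count.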
structure (smiles),measurement,setting,value
O=c1[nH]cc(F)c(=O)[nH]1,outcome,[1],inactive
same,outcome,[2],inactive
same,outcome,[3],inactive
same,outcome,[4],inactive
same,AC50,[5],2.34 µM (active)
same,outcome,[6],inactive
same,AC50,[7],4.62 µM (active)
same,outcome,[8],inactive
same,outcome,[9],inactive
CCOc1ccc2c(c1)C(C)=CC(C)(C)N2,outcome,[1],inactive
same,AC50,[8],50 µM (active)
same,outcome,[9],inactive
CCCc1cc(=O)[nH]c(=S)[nH]1,outcome,[1],inactive
same,outcome,[2],inactive
same,outcome,[3],inactive
same,outcome,[4],inactive
same,outcome,[5],inactive
same,outcome,[6],inactive
same,outcome,[8],inactive
C[Si]1(C)O[Si](C)(C)O[Si](C)(C)O[Si](C)(C)O1,outcome,[2],inactive
same,outcome,[10],inactive
same,outcome,[6],inactive
same,outcome,[7],inactive
OC[C@@H](O)[C@@H](O)[C@H](O)[C@H](O)CO,AC50,[2],0.0648 µM (active)
same,outcome,[10],inactive
same,outcome,[6],inactive
CC(=O)Oc1ccccc1C(=O)O,outcome,[1],inactive
same,outcome,[2],inactive
same,outcome,[10],inactive
same,outcome,[6],inactive
same,outcome,[8],inactive
same,outcome,[9],inactive
COC(=O)c1ccc(O)cc1,AC50,[1],50 µM (active)
same,outcome,[8],inactive
same,outcome,[9],inactive
O=C(O)CCCCC(=O)O,outcome,[1],inactive
same,outcome,[8],inactive
same,outcome,[9],inactive
